PubChem BioAssay (NCI)
The panel holds about 83,000 compounds, 20% with a hit somewhere; the sample as a whole holds those more often.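 Plates (96-well) were seeded with cells, treated with compound at one concentration, and incubated for 48 hours before percent growth was determined.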 Unmarked numbers belong to inactive results. Calls of active or inactive are those of the source. Rule for the calls: active = growth percent below 10; inactive = the rest.

Test system: SK-MEL-2 melanoma
Experiment: NCI-60 one-dose screen, 48 h (100 = growth as untreated, 0 = no growth, -100 = all killed)
Details: 10 µM

SMILES | growth
CN1CCN(c2ccc(Nc3nc(NCCCNC(=O)c4ccc(F)cc4)c4sccc4n3)cc2)CC1 | 106%
O=C(CS(=O)(=O)c1oc(-c2ccc(Cl)cc2)nc1S(=O)(=O)c1ccc(Cl)cc1)N1CCOCC1 | 83.9%
COc1ccc(C(=O)NC(=S)N2CCN(c3ncnc4c3cnn4-c3ccccc3)CC2)cc1 | 57.6%
COc1cccc(COc2ccc(/C=C3\Oc4cc(O)ccc4C3=O)cc2)c1 | 87%
O=C(O)CCCCCCCCCCN1C(=O)/C(=C/c2cnc(-c3ccc(Cl)cc3)s2)SC1=S | -38.6% (active)
COc1cccc(C(N)=Nc2ccc(OCCCCCCn3cncn3)cc2)c1 | 27.3%
CN(C)c1cccc2c(S(=O)(=O)Nc3cccc(-c4csc(NC(=O)CCCCCN5CCN(c6cc7c(cc6F)C(=O)N(C6CCC(=O)NC6=O)C7=O)CC5)n4)c3)cccc12 (stereo not drawn) | 108%
Cc1ccc(C(C)C)cc1NC(=O)c1ccccc1O | 25.4%
NC(=Nc1ccc(OCCCCCCCCn2ccnn2)cc1)c1ccccc1 | 14.8%
O=c1[nH][nH]c(Nc2ccccc2)c1N=Nc1ccc(F)cc1 | 94.1%
COc1ccc2[nH]c(O)c(N=NC(=O)c3cc(-c4ccc(C)cc4)nc4ccccc34)c2c1 | 111%
CN1C(=O)/C(=C/c2nccs2)SC1=S | 96.9%
CNC(=O)c1cc(-c2ccc(NC(=O)Nc3ccc(C)cc3)cc2)nc2cccnc12 | 103%
CC(=O)NNc1ccc2nnc(-c3ccc(Br)cc3)n2n1 | 104%
O=c1oc2ccc(-c3ccc(F)cc3F)cc2c(=O)n1-c1ccc(F)c(Cl)c1 | -67.4% (active)
CCN1CCN(c2ccc(NC(=O)Nc3ccc(-c4cc(C(=O)NC(C)C)c5ncccc5n4)cc3)cc2C(F)(F)F)CC1 | -71% (active)
COC(=O)C(Cc1ccc(O)c(O)c1)NC(=O)C(CSC/C=C(\C)CCCC(C)CCCC(C)CCCC(C)C)NC(C)=O (stereo not drawn) | 74.5%
CN1CCN(c2ccc(Nc3nc(NCCCNC(=O)c4ccc(Cl)cc4)c4sccc4n3)cc2)CC1 | 113%
CCCCCCCCCCCCCCCCCCCC(=O)NCCc1c[nH]c2ccc(O)cc12 | 107%

SMILES | growth
CCCCCc1ccc(S(=O)(=O)N(C(C)=O)c2cc(-c3csc(N(C)C(C)=O)n3)ccc2N2CCN(C)CC2)cc1 | 35.1%
COc1ccc2[nH]c(O)c(N=NC(=O)COc3ccc(NC(=O)Nc4ccc(Cl)cc4)cc3)c2c1 | -8.16% (active)
CCCCCCCCCCCCCCCCCCCC(=O)NCCc1c[nH]c2ccc(OC(=O)NOCCOCCOCCOCCOCCOCCOCCOCCOCCOCCOCCOCCOCCOCCOCCOCCOCCOCCOCCOCCOCCOCCOC)cc12 | -68.5% (active)
CC1(C)CC[C@]2(C(=O)N3CCOCC3)CC[C@]3(C)C(=CC[C@@H]4[C@@]5(C)CC[C@H](NCO)C(C)(C)[C@@H]5CC[C@]43C)[C@H]2C1 | -82% (active)
Cc1ccc(-c2cc(C(=O)N=Nc3c(O)[nH]c4ccc(Br)cc34)c3ccccc3n2)cc1 | 104%
CCC(C)S(=O)(=O)c1oc(-c2ccc(C)cc2)nc1S(=O)(=O)c1ccccc1 (stereo not drawn) | -94.9% (active)
CCCCCc1ccc(S(=O)(=O)Nc2cc(-c3csc(N(C)C(C)=O)n3)ccc2N2CCN(C)CC2)cc1 | 24.2%
C/C(=C\CC/C=C(\C)CC/C=C(\C)CC[C@@H](O)C(C)(C)O)CC/C=C(\C)CC[C@@H](O)C(C)(C)O | 52.1%
CC(C)C(=O)Nc1ccc(C(=O)NC(=S)Nc2ccc(C(=O)O)cc2)cc1 | 105%
CN1CCN(c2ccc(Nc3nc(N4CCN(S(=O)(=O)c5ccc(F)cc5)CC4)c4sccc4n3)cc2)CC1 | -72.7% (active)
O=C(Cn1cc(CSc2nnc3oc4ccccc4n23)nn1)Nc1ccc(Br)cc1 | 71.5%
CC1(C)CC[C@]2(C(=O)NCCCNCCCCNCCCN)CC[C@]3(C)C(=CC[C@@H]4[C@@]5(C)Cc6c([nH]c7ccccc67)C(C)(C)[C@@H]5CC[C@]43C)[C@H]2C1 | 101%
COc1ccc(CCN2C(=O)/C(=C/c3csc(C#N)n3)SC2=S)cc1 | -0.186% (active)
CC(=O)Nc1nc(-c2ccc(N3CCN(C)CC3)c(NS(=O)(=O)c3ccc(C(F)(F)F)cc3)c2)cs1 | 7.74% (active)
O=C(NO)c1ccc(Cn2ccc3c(Nc4ccccc4)ncnc32)cc1 | 8.71% (active)
CC(=O)Nc1nc(-c2ccc(N3CCN(C)CC3)c(NS(=O)(=O)c3cccc4c(N(C)C)cccc34)c2)cs1 | 65.3%
CCCCCCCCCCCCCCCCCCCC(=O)NCCc1c[nH]c2ccc(OC(=O)CCCC(=O)OCCOOCCOOCCOOCCOOCCOOCCOOCCOOCCOOCCOOCCOOCCOOCCOC)cc12 | 78.1%
COC[C@@H](CC(C)C)N=C1NC(=O)/C(=C/c2ccc3ncsc3c2)N1 | -70.7% (active)
O=C(NC(=S)N1CCN(c2ncnc3c2cnn3-c2ccccc2)CC1)c1ccc(Cl)cc1 | 88.8%
